Experimental data taken from PubChem BioAssay AID1628 (Sanford-Burnham Center for Chemical Genomics, 2009).
Screen size: about 190,000 compounds; about 930 (0.49%) were called active.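 The calls were made as follows: active = z-score of insulin promoter reporter brightness in nuclei below -3 at 5 µM, with at least 500 cells counted; inconclusive = wells with under 500 cells, flagged as toxic or sparse; inactive = the rest.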 This is one part of the list. Results with a measured potency or affinity are listed apart.

Assay: insulin promoter down-regulators in MIN6 cells, imaging, high-content screening, mouse beta cells (AID 1628)
Conditions: MIN6 insulin promoter GFP reporter, at 5 µM, active compounds read low

Structure (SMILES) | z-score
COc1ccc(-n2c(SCC(=O)Nc3cccc4ccccc34)nc(O)cc2=O)cc1 | -6.42 (active)
O=C(O)C1CC=CCC1C(=O)Nc1ccc(N2CCN(Cc3ccccc3)CC2)cc1 (centres undefined) | -4.25 (active)
c1csc(-c2ccnc3ncnn23)c1 | -4.89 (active)
CCn1c(C2CC(=O)N(Cc3ccccc3)C2)nc2ccccc21 (centres undefined) | -5.96 (active)
CCOc1ccc(N2CC(C(=O)NCc3ccc(F)cc3)CC2=O)cc1 (centres undefined) | -5.37 (active)
COc1cc([C@@H]2[C@H]3CN(C)CC=C3C(C#N)=C(N)C2(C#N)C#N)cc2c1OCO2 | 5.23 (inactive)
COc1cc(=O)n(C)c2c(OCC3OC(C)(C)OC3(C)C)cccc12 (centres undefined) | -0.95 (inactive)
CCN(CC)c1ccc2cc(C(N)=O)/c(=N\NC(=O)c3ccncc3)oc2c1 | 5.56 (inactive)
CN1C2CCC1/C(=C/c1cccn1C)C(=O)/C2=C\c1cccn1C | 3.1 (inactive)
CCCCCc1cc(=O)oc2c(C(CCN3CCCC(C)C3)c3ccc(OC)cc3)c(OC)cc(OC)c12 (centres undefined) | -3.09 (active)
N#C/C(=C/c1ccc(N2CCOCC2)o1)c1ccc(Cl)cc1 | 7.33 (inactive)
Cc1ccc(C2C3CN(C(C)C)CC=C3C(C#N)=C(N)C2(C#N)C#N)cc1 (centres undefined) | 10.3 (inactive)
Cc1cc2ccccn2c1C(=O)c1ccncc1 | -8.28 (active)
O=C(c1ccco1)N1CCN(C(=O)c2cc3sccc3n2Cc2ccccc2)CC1 | -3.22 (active)
COCCNC(=O)c1onc(CSc2cccc(C)c2)c1C(=O)O | 3.82 (inactive)
CN1CC=C2C(C#N)=C(N)C(C#N)(C#N)[C@H](c3cccc(Cl)c3)C2C1 (some centres undefined) | 15.9 (inactive)
O=[N+]([O-])c1ccc(N2N=C(c3ccco3)CC2c2ccccc2)cc1 (centres undefined) | 3.05 (inactive)
O=Cc1sc(Nc2ccccc2)nc1Cl | 3.66 (inactive)
CCOC(=O)c1sc(-c2ccccc2)cc1NC(=O)CSc1nnnn1C | -3.34 (active)
CCOC(=O)Cc1csc(NC(=O)c2sc3nc4c(C)cc(C)cc4cc3c2N)n1 | 4.73 (inactive)
Cc1cc(N2C(=O)c3ccccc3C2=O)n(C)n1 | 3.77 (inactive)
CC(C)(C)NC(=O)/C=C/c1ccc(C(F)(F)F)cc1 | -3.15 (active)
O=C(NC1=NCCS1)C1Cc2ccccc2CN1C(=O)c1ccccc1 (centres undefined) | 3.06 (inactive)
Cc1cccc(OCCNc2nc3c(c(=O)n(C)c(=O)n3C)n2C)c1 | 4.22 (inactive)

Structure (SMILES) | z-score
CC(/C=C/c1ccco1)=N\NC(=O)C(O)c1ccccc1 (centres undefined) | -4.52 (active)
COc1cccc(C(=O)CN2C(=O)C(C)(C)Oc3ccc(C(=O)N4CCCCCC4)cc32)c1 | 3.58 (inactive)
CN(C)c1ccc(/C=C2\CCC/C(=C\c3ccccc3)C2=O)cc1 | 3.4 (inactive)
Cc1nc(NC(=O)COC(=O)CCS(=O)(=O)c2ccccc2Cl)c(Cl)cc1Cl | 4.24 (inactive)
N#C/C(=C\c1ccc(N2CCOCC2)o1)C(=O)NCCc1ccccc1 | 4.72 (inactive)
Cc1[nH]c2ccccc2c1Cc1nnc(SCC(N)=O)o1 | 4.82 (inactive)
COC(=O)c1cnn2c(C(F)(F)F)cc(-c3ccc(F)cc3)nc12 | 4.23 (inactive)
O=S(=O)(c1ccc(OCC(O)CN2CCN(c3ccc(F)cc3)CC2)cc1)N1CCOCC1 (centres undefined) | -4.17 (active)
CC(=O)OCCCN1C(=O)c2ccc(Br)cc2C1=O | 1.19 (inactive)
CCN(CC)S(=O)(=O)c1ccc2oc(C(=O)NCc3ccc(F)cc3)c(C)c2c1 | -4.31 (active)
CCCOc1ccc2ccccc2c1/C=N/n1c(C)nnc1-n1nc(C)cc1C | -4.98 (active)
COc1cccc(NC2C=CS(=O)(=O)C2)c1 (centres undefined) | 1.43 (inactive)
Cc1ccc(-n2cc(-c3ccc([N+](=O)[O-])cc3)[nH]c2=S)c(C)c1 | -6.17 (active)
COc1ccc(S(=O)(=O)N(C)CC(=O)Nc2ccc3c(c2)OCO3)cc1OC | -5.9 (active)
O=c1c(Cl)c2oc3ccccc3nc-2c2ccccc12 | 6.06 (inactive)
CCc1ccc(NC(=S)NCC2CCCN2CC)cc1 (centres undefined) | 3.74 (inactive)
COc1ccccc1C(=O)NC(=Nc1nc2ccccc2o1)NC(=O)c1ccccc1OC | -6.44 (active)
O=C(NN=C1CCN(Cc2ccccc2)CC1)c1cccc(S(=O)(=O)Nc2ccccc2Cl)c1 | 3.03 (inactive)
CCCOc1cc(N(CC)CC)ccc1/C=C(/C#N)c1nc2ccc(C)cc2[nH]1 | 15.5 (inactive)
O=C(N/N=C/c1ccc(O)cc1O)c1ccc(CN2C(=O)c3cccc4cccc2c34)cc1 | -3.91 (active)
COc1ccc(C)cc1NC(=O)COC(C)=O | 3.48 (inactive)
Nc1nc(N2CCN(C(=O)c3ccco3)CC2)nc2ccc(Br)cc12 | -3.6 (active)
CC1CCc2c(sc3nn[nH]c(=O)c23)C1 (centres undefined) | 4.24 (inactive)
CCc1ccc(CN(C)C(=O)CCc2nnc(-c3ccc(-c4ccccc4)cc3)o2)nc1 | -3.31 (active)

Structure (SMILES) | z-score
CCOC(=O)/C(C#N)=C/C=C1\C=Cc2ccccc2N1CC | 4.84 (inactive)
O=c1[nH]c(/C=C/c2ccccc2OC(F)F)nc2c1cnn2-c1ccccc1 | 3.2 (inactive)
O=C(N=C1SCC(=O)N1c1ccccc1Cl)c1ccccc1 | 5.04 (inactive)
CCCCOc1ccc(-c2cc(C(F)(F)F)c(C#N)c(SCC(=O)O)n2)cc1 | 4.82 (inactive)
N#C/C(=C\C1=C(N2CCOCC2)C(=C/c2cccc([N+](=O)[O-])c2)/CC1)C(=O)Nc1ccccc1F | 3.07 (inactive)
Cc1nc2ccccn2c1-c1csc(NCc2ccco2)n1 | -9.7 (active)
Nc1nonc1C(=O)NCCNCc1ccccc1OCc1ccccc1F | -3.51 (active)
COc1cc2c3nnc(-c4ccccc4)c-3cn(Cc3ccccc3F)c2cc1OC | 12.9 (inactive)
O=C(c1ccc2c(c1)OCO2)N1CCCC1 | 8.93 (inactive)
COC(=O)c1[nH]c2ccc(C)cc2c1NC(=O)CCN1CCN(Cc2ccc3c(c2)OCO3)CC1 | -3.87 (active)
CCOC(=O)C1=C(C)OC(N)=C(C#N)C1c1cc(SCC)oc1C (centres undefined) | 0.96 (inactive)
O=C1/C(=C/c2ccc(N3CCOCC3)o2)SC(=Nc2ccccc2)N1CCc1c[nH]c2ccccc12 | 17.8 (inactive)
CCCN1CCc2c(sc(NC(=S)NC(=O)c3ccccc3)c2C#N)C1 | 5.2 (inactive)
CCCSc1nc2sc3c(c2c(=O)[nH]1)CCN(Cc1ccccc1)C3 | 7.3 (inactive)
Cc1cc(Cl)cc(C)c1OCCCCn1ccnc1 | -4.53 (active)
Cc1cccc2cc3c(N)c(C(=O)N4CCCc5ccccc54)sc3nc12 | 6.25 (inactive)
c1ccc(-c2ccc(-c3nccc4ccccc34)[nH]2)cc1 | 4.38 (inactive)
CCN(CC)c1ccc(/C=N/Nc2nc(C)cc(C)n2)cc1 | -3.23 (active)
COc1ccc(OCCn2cc(/C(N)=N/O)c3ccccc32)cc1 | 3.09 (inactive)
CCCN1C(=O)S/C(=C\c2ccc(N3CCOCC3)o2)C1=O | 9.56 (inactive)
N#C/C(=C/c1ccc(-c2ccc(S(N)(=O)=O)cc2)o1)c1nc2ccccc2s1 | 16.5 (inactive)
Nc1cc(S(=O)(=O)Nc2ccccc2Cl)ccc1N1CCOCC1 | 2.18 (inactive)
Cc1ccc(-c2noc(CSc3nnnn3-c3ccccc3)n2)cc1 | 2.35 (inactive)
CCOc1cc(C(=O)OCC(=O)NC(C)c2ccccc2)ccc1OCC(=O)N1CCOCC1 (centres undefined) | 2.57 (inactive)

Structure (SMILES) | z-score
NC(=O)c1ccc(NC(=O)COC(=O)c2c3c(nc4ccccc24)/C(=C\c2cccs2)CCC3)cc1 | -3.07 (active)
O=C(CC(=O)Nc1ccccn1)Nc1ccccn1 | -0.03 (inactive)
Cc1cc(/C=C2/C(=O)N(C)C(=S)N2C)ccc1N1CCCC1 | 15.4 (inactive)
Cc1cc(F)c(F)c(C(=O)N2CCOCC2)c1 | 1.59 (inactive)
CCCCN1C(=O)/C(=C/C=C2/CC(C)(C)CN2C)SC1=S | 16.2 (inactive)
CCN1CC=C2C(C1)C(c1ccc(Cl)s1)C(C#N)=C(N)C2(C#N)C#N (centres undefined) | 15.5 (inactive)
COc1ccc(Cn2c(=O)sc3ccccc32)cc1OC | -3.63 (active)
O=C(O)CC12CSc3[nH]c(=O)sc3C1c1ccccc1OC2=O (centres undefined) | 3.25 (inactive)
c1ccc(CSc2ccc(-c3ccccn3)nn2)cc1 | 4.07 (inactive)
CS(=O)(=O)Nc1ccc(C(=O)Nc2ccccc2C(=O)N2CCCC2)cc1 | -4.1 (active)
Cn1ncc2c1ncn1nc(CCc3ccccc3)nc21 | 3.58 (inactive)
O=C(CCl)N(c1ccccc1)C1CCCCC1 | -5.83 (active)
O=C1S/C(=C/c2ccc(N3CCOCC3)o2)C(=O)N1Cc1c(F)cccc1Cl | 3.83 (inactive)
CCn1ncc(C2=NOC(C(=O)Nc3cccc(C(C)=O)c3)C2)c1C (centres undefined) | -3 (active)
COC(=O)c1cc(NC(=O)c2cccc(Cl)c2)c(=O)oc1/C=C/Nc1cc(C)cc(C)c1 | 14.9 (inactive)
O=C(Nn1c(-c2ccccc2)nc2ccccc2c1=O)c1ccco1 | -0.06 (inactive)
CCN(Cc1ccccc1)C(c1cccs1)c1nnnn1C1CCCCC1 (centres undefined) | -3 (active)
CCOC(=O)c1c(-c2ccc(C)cc2)csc1NC(=O)/C(C#N)=C/c1ccc(O)c(OC)c1 | 8.18 (inactive)
CCOc1cccc2cc(C(N)=O)c(=NCc3ccccc3)oc12 | -3.34 (active)
CC(C)(C)NC(=O)NC(=O)CN1CCCc2ccccc21 | 2.02 (inactive)
COc1cc2c(cc1OC)C(C)=NCC2 | 0.45 (inactive)
O=C(NCc1ccc(F)cc1)C1CCCN(S(=O)(=O)c2cccnc2)C1 (centres undefined) | 3.46 (inactive)
